# Laboratory results as given in article doi:10.1101/2024.03.05.583629.
# Tests used:
# pT7_6His-AlfaTag-HOXD13 = pT7_6His-AlfaTag-HOXD13 (human, UniProt P35453 263-343); assay: PADIT-seq; conditions: dsDNA, one strand shown
# pT7_6His-AlfaTag-ZIF268 = pT7_6His-AlfaTag-ZIF268 (human, UniProt P18146 335-423); assay: PADIT-seq; conditions: dsDNA, one strand shown
# Sequence of pT7_6His-AlfaTag-HOXD13 (P35453 263-343): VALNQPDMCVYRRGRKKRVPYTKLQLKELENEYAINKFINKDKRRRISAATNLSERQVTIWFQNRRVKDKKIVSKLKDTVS
Sequence,binding signal (pT7_6His-AlfaTag-HOXD13),binding signal (pT7_6His-AlfaTag-ZIF268)
CTCGAGGATATCAAGATCTGGCCTCGGCTCACTAAAAGGAACCTCTAGCTAGCCGACTCACTATAGGGATAATCGCCCTGAGCAAAGACC,0.718 ± 0.11 log2FC,0.00307 ± 0.107 log2FC
CTCGAGGATATCAAGATCTGGCCTCGGCAGAATAAAAGGAACCTCTAGCTAGCCGACTCACTATAGGGATAATCGCCCTGAGCAAAGACC,0.976 ± 0.0851 log2FC,0.0567 ± 0.0846 log2FC
CTCGAGGATATCAAGATCTGGCCTCGGCTTTCCACGCGGAACCTCTAGCTAGCCGACTCACTATAGGGATAATCGCCCTGAGCAAAGACC,-0.793 ± 0.11 log2FC,–
CTCGAGGATATCAAGATCTGGCCTCGGCCGCCTAAAAGGAACCTCTAGCTAGCCGACTCACTATAGGGATAATCGCCCTGAGCAAAGACC,-0.524 ± 0.115 log2FC,0.0248 ± 0.0968 log2FC
CTCGAGGATATCAAGATCTGGCCTCGGCGCGTGGACTGGAACCTCTAGCTAGCCGACTCACTATAGGGATAATCGCCCTGAGCAAAGACC,-0.334 ± 0.121 log2FC,0.0272 ± 0.108 log2FC
CTCGAGGATATCAAGATCTGGCCTCGGCTTTTTAATCGGAACCTCTAGCTAGCCGACTCACTATAGGGATAATCGCCCTGAGCAAAGACC,1.1 ± 0.0911 log2FC,–
CTCGAGGATATCAAGATCTGGCCTCGGCCGCTTTCGCGGAACCTCTAGCTAGCCGACTCACTATAGGGATAATCGCCCTGAGCAAAGACC,-1.06 ± 0.128 log2FC,0.0116 ± 0.104 log2FC
CTCGAGGATATCAAGATCTGGCCTCGGCTTTTTAGGTGGAACCTCTAGCTAGCCGACTCACTATAGGGATAATCGCCCTGAGCAAAGACC,-0.0749 ± 0.107 log2FC,–
CTCGAGGATATCAAGATCTGGCCTCGGCTGTTGGGCGGGAACCTCTAGCTAGCCGACTCACTATAGGGATAATCGCCCTGAGCAAAGACC,-1.03 ± 0.1 log2FC,0.111 ± 0.0773 log2FC
CTCGAGGATATCAAGATCTGGCCTCGGCACTATAAAAGGAACCTCTAGCTAGCCGACTCACTATAGGGATAATCGCCCTGAGCAAAGACC,2.93 ± 0.0918 log2FC,0.0278 ± 0.1 log2FC
CTCGAGGATATCAAGATCTGGCCTCGGCGCGTGGAGTGGAACCTCTAGCTAGCCGACTCACTATAGGGATAATCGCCCTGAGCAAAGACC,-0.822 ± 0.144 log2FC,0.252 ± 0.117 log2FC
CTCGAGGATATCAAGATCTGGCCTCGGCCGCCCACTTGGAACCTCTAGCTAGCCGACTCACTATAGGGATAATCGCCCTGAGCAAAGACC,-0.908 ± 0.133 log2FC,0.543 ± 0.104 log2FC
CTCGAGGATATCAAGATCTGGCCTCGGCGGGATAAAAGGAACCTCTAGCTAGCCGACTCACTATAGGGATAATCGCCCTGAGCAAAGACC,0.241 ± 0.0798 log2FC,0.0461 ± 0.0742 log2FC
CTCGAGGATATCAAGATCTGGCCTCGGCTTATTAAAAGGAACCTCTAGCTAGCCGACTCACTATAGGGATAATCGCCCTGAGCAAAGACC,3.06 ± 0.0807 log2FC,0.0487 ± 0.0902 log2FC
CTCGAGGATATCAAGATCTGGCCTCGGCTTTTTACGAGGAACCTCTAGCTAGCCGACTCACTATAGGGATAATCGCCCTGAGCAAAGACC,3.37 ± 0.0866 log2FC,–
CTCGAGGATATCAAGATCTGGCCTCGGCTTTTTAGGCGGAACCTCTAGCTAGCCGACTCACTATAGGGATAATCGCCCTGAGCAAAGACC,0.0492 ± 0.119 log2FC,0.0276 ± 0.11 log2FC
CTCGAGGATATCAAGATCTGGCCTCGGCCTTTTAAAAGGAACCTCTAGCTAGCCGACTCACTATAGGGATAATCGCCCTGAGCAAAGACC,2.5 ± 0.0673 log2FC,0.098 ± 0.0706 log2FC
CTCGAGGATATCAAGATCTGGCCTCGGCATTTGGGCGGGAACCTCTAGCTAGCCGACTCACTATAGGGATAATCGCCCTGAGCAAAGACC,-0.941 ± 0.11 log2FC,0.125 ± 0.0899 log2FC
CTCGAGGATATCAAGATCTGGCCTCGGCCTTTTACGCGGAACCTCTAGCTAGCCGACTCACTATAGGGATAATCGCCCTGAGCAAAGACC,1.9 ± 0.0733 log2FC,0.0363 ± 0.0782 log2FC
CTCGAGGATATCAAGATCTGGCCTCGGCATTTTAAGAGGAACCTCTAGCTAGCCGACTCACTATAGGGATAATCGCCCTGAGCAAAGACC,2.98 ± 0.0964 log2FC,0.0486 ± 0.104 log2FC
CTCGAGGATATCAAGATCTGGCCTCGGCGTTTTAACGGGAACCTCTAGCTAGCCGACTCACTATAGGGATAATCGCCCTGAGCAAAGACC,1.81 ± 0.0879 log2FC,0.0881 ± 0.0918 log2FC
CTCGAGGATATCAAGATCTGGCCTCGGCGAATGGGCGGGAACCTCTAGCTAGCCGACTCACTATAGGGATAATCGCCCTGAGCAAAGACC,-0.762 ± 0.106 log2FC,0.0552 ± 0.0878 log2FC
CTCGAGGATATCAAGATCTGGCCTCGGCATTTTACGGGGAACCTCTAGCTAGCCGACTCACTATAGGGATAATCGCCCTGAGCAAAGACC,3.18 ± 0.0854 log2FC,0.0766 ± 0.0939 log2FC
CTCGAGGATATCAAGATCTGGCCTCGGCCGCCCATGCGGAACCTCTAGCTAGCCGACTCACTATAGGGATAATCGCCCTGAGCAAAGACC,-0.953 ± 0.115 log2FC,0.0314 ± 0.091 log2FC
